# A selection: hits, their analogues and other compounds. The true share with any hit is near 8.9%.
# D1 mod: allosteric modulators of human D1 dopamine receptor. P21728. HEK293 D1, CRE-luciferase, dopamine EC30 potentiation; actives deviate in either direction. B-score at 10 µM. 58,000 tested, 5.9% active. AID 641;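 active = luminescence count or its row- and column-corrected plate score outside the 99.7% band of the plate's sample wells, on either side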
# M1 agonist: activates the M1 muscarinic receptor; B-score at 10 µM; AID 626; CHO-M1 cells, Fluo-4 calcium fluorescence, agonist mode; active compounds read high; 64,000 tested, 3% active;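 active = fluorescence rise, raw or as B-score row- and column-corrected plate score, outside the 99.7% band of its plate's samples, either direction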
# Htt clearance: compounds clearing mutant huntingtin protein; HeLa Exon1htt(103Q)mCFP, aggregate imaging; zero = plate's median compound well; inhibition, % at 1.5 µM; 47,000 tested, 0.42% active;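 active = inhibition of aggregate fluorescence above about 70%, also judged a hit by eye on the cell image, limit read from the data, passing the limit was not always enough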;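 also: cells exposed to compound for three days before fixation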
# M1 antagonist: M1 muscarinic receptor (rat) antagonism. B-score at 10 µM. CHO-M1 cells, Fluo-4 calcium, ACh EC80 antagonist mode; active compounds read low. 64,000 tested, 3.4% active. P08482;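 active = calcium fluorescence response, raw or row-and-column corrected B-score, differing from the plate sample mean either way at a set confidence level, mostly lower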
# Target sequence (P08482 whole entry, looked up): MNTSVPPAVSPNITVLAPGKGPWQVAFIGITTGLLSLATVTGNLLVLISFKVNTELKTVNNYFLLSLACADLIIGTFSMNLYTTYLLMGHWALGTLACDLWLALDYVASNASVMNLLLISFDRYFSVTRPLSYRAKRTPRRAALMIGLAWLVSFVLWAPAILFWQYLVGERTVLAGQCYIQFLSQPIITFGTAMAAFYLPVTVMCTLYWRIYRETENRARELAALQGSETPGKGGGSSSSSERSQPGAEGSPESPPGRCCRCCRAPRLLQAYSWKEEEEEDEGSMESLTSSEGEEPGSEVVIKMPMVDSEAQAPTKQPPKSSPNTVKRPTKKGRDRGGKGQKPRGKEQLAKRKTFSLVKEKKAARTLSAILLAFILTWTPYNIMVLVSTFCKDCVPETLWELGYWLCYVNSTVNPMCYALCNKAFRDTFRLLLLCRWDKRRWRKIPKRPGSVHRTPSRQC
# WNV protease inh: inhibitors of West Nile virus NS2B-NS3 protease. P06935. WNV NS2B-NS3 protease, fluorogenic substrate Ex360/Em465; active compounds read low. z-score (test concentration not listed). 65,000 tested, 0.18% active. AID 577; in the data active = z-score below about -3
# D1 PAM confirm: D1 receptor (human) allosteric modulation, confirmed; shares compounds with D1 mod; luminescence at 10 µM; 2,200 tested, 88% active; HEK293 D1 CRE-luciferase, dopamine EC30 potentiation; active compounds read high;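 active = luminescence in either of two replicates above the same-plate mean plus 3 SD of the low-dose dopamine control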
# D1 no dopamine: secondary test of D1 modulators: activity without dopamine; shares compounds with D1 mod; HEK293 D1 CRE-luciferase, luminescence, no dopamine; active compounds read high; luminescence at 10 µM; 1,900 tested, 0.8% active; AID 646; in the data active = luminescence above about 3900
# Isoprot counter: isoproterenol response counter-screen activity for D1 modulators; HEK293 D1 CRE-luciferase, isoproterenol EC30 counter-screen; shares compounds with D1 mod; 2,200 tested, 63% active; calls only at 10 µM; AID 647;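 active = luminescence in either replicate above plate mean of wells with a partly effective reference agonist dose plus 3 SD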;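 also: isoproterenol raises cAMP through native beta-adrenoceptor Gs so signal bypasses D1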
# Hits are given with their value; 0 = inactive; - = not tested or not shown; + = active, no number.
SMILES,D1 mod,M1 agonist,Htt clearance,M1 antagonist,WNV protease inh,D1 PAM confirm,D1 no dopamine,Isoprot counter
Cc1cc(NC(=O)Cn2nnc3sc4c(c3c2=O)CCC(C(C)(C)C)C4)no1 (stereo not given),0,0,0,0,0,-,-,-
CCC(Sc1nc(=O)cc(N)n1CCc1ccccc1)C(=O)Nc1ccccc1C#N (stereo not given),5.2,0,-,0,0,3424,0,0
O=C(NCc1ccco1)c1ccc(CS(=O)(=O)Cc2ccc(Cl)cc2)o1,0,0,-,0,0,-,-,-
COC(=O)CSc1nc(C)cc(Oc2ccccc2)n1,12.3,0,-,0,0,13148,-,+
COc1cc(-c2nn3c(-c4ccccc4)nnc3s2)cc(OC)c1OC,3.31,0,0,0,0,14804,0,+
COc1ccc(/C(O)=C2/C(=O)C(=O)N(CCCC(=O)O)C2c2ccc(OC)c(OC)c2)cc1 (stereo not given),0,0,0,0,0,-,-,-
O=C(CSc1ccc2nnc(-c3ccccc3)n2n1)N1CCN(c2ccccc2)CC1,0,0,-,0,0,-,-,-
CCc1nnc(SCC(=O)Nc2ccc(C(C)=O)cc2)nc1CC,0,0,-,0,0,-,-,-
Cn1c(CCCNC(=O)c2cccs2)nc2ccccc21,0,0,0,0,0,-,-,-
C=CCN1C(=O)C(O)(CC(=O)c2ccc(N)cc2)c2ccccc21 (stereo not given),0,0,-,0,-,-,-,-
c1ccc2sc(SCc3ccc(-c4nnco4)cc3)nc2c1,0,0,0,0,0,-,-,-
Cc1ccccc1NS(=O)(=O)c1ccc(OCC(=O)NCc2ccco2)cc1,0,0,0,0,0,-,-,-
CCc1cc(=O)oc2c(C)c(OCC(=O)N3CCCc4ccccc43)ccc12,-,-,0,-,-,-,-,-
CN(CC(=O)NCc1cccc(F)c1)C(=O)c1ccco1,0,0,-,0,0,-,-,-
CCOC(=O)c1ccccc1NC(=O)CN(c1ccccc1)S(=O)(=O)N(C)C,0,0,0,0,0,-,-,-
COC(=O)c1ccc(CSc2ccc3nnc(-c4ccccn4)n3n2)o1,0,0,0,0,0,-,-,-
CCCc1nc2scc(-c3ccccc3)c2c(=O)n1N,5.96,0,0,0,0,8892,0,0
CCOC(=O)c1ccc(N=C2NC(=O)CS2)cc1,0,0,0,0,0,-,-,-
COC(=O)c1ccc(Oc2cc(C)nc(-n3nc(C)cc3C)n2)cc1,7.78,0,0,0,0,18884,0,+
COc1ccc(-c2cc(-c3ccccc3O)[nH]n2)cc1OC,3.37,0,-,0,0,8764,0,+
O=C(OCN1C(=O)c2ccccc2C1=O)c1ccco1,0,0,-,0,0,-,-,-
CCOCCSc1nc2c(c(=O)[nH]c(=O)n2C)n1CCCc1ccccc1,5.59,0,-,0,0,12256,0,+
COc1cccc(-n2c(SCc3c(C)noc3C)nnc2-c2cccc(S(=O)(=O)N(C)C)c2)c1,9.1,0,-,0,0,12244,0,+
O/N=C1\CCCc2oc3c(c21)CCCC3,0,0,0,0,0,-,-,-
CCn1c(SCC(=O)OC)nc2sc3c(c2c1=O)CCC3,16,0,0,0,0,16808,0,+
SMILES,D1 mod,M1 agonist,Htt clearance,M1 antagonist,WNV protease inh,D1 PAM confirm,D1 no dopamine,Isoprot counter
Cc1cc(-n2nc(C)cc2C)nc(N)n1,5.6,0,-,0,0,10308,-,+
CCn1c2ccccc2c2cc(NC(=O)c3ccco3)ccc21,-,0,-,0,0,-,-,-
c1cncc(-c2nnc(-c3cccs3)o2)c1,0,0,0,0,0,-,-,-
Cc1ccccc1Cn1c(=O)n(CCCC(=O)NCc2ccco2)c(=O)c2ccccc21,5.52,0,-,0,0,11052,0,+
COc1ccc(-c2nc(C#N)c(N3CCOCC3)o2)cc1OC,3.2,0,-,0,0,11200,0,+
COc1ccc(OC)c(C(=O)C2COC(=O)C2)c1 (stereo not given),0,0,0,0,0,-,-,-
CC(C)COc1ccc(-c2nnc(-c3ccncc3)o2)cc1,-,0,0,0,0,-,-,-
CCOc1ccc(OCC)c(NC(=O)Nc2ccc3c(c2)N(C)C(=O)CS3)c1,-,-,0,-,-,-,-,-
COc1ccc(-c2nn3c(-c4ccco4)nnc3s2)cc1OC,15.7,0,0,0,0,18008,-,+
COc1ccc(Oc2nc(Oc3ccc(OC)cc3)nc(Oc3ccc(OC)cc3)n2)cc1,0,0,-,0,0,-,-,-
c1ccc(CNc2nc3ccccc3n3cnnc23)nc1,9.2,0,0,0,0,13992,-,+
CCC(C)NC(=O)C1CCCN(C(=O)Nc2ccc(F)cc2)C1 (stereo not given),0,0,-,0,0,-,-,-
COc1ccc(OC)c(-n2c(SCC(C)=O)nnc2-c2cccc(S(=O)(=O)N(C)C)c2)c1,3.8,0,-,0,0,0,0,0
N#Cc1c2n(c3c(=O)n(Cc4ccc(Cl)cc4)cnc13)CCCCC2,11,0,0,0,0,13432,0,+
CCOc1ccc(Br)cc1S(=O)(=O)Nc1ccccc1N1CCOCC1,0,0,0,0,0,-,-,-
CCc1nc(NCCc2ccccn2)c2nnn(Cc3ccccc3F)c2n1,12.5,0,-,0,0,20308,0,+
CCC1CC(CSc2ncn[nH]2)OC1=O (stereo not given),-,-,0,-,-,-,-,-
N#Cc1c(-c2ccccc2Cl)cc(C2CC2)nc1N,14.8,0,-,0,0,20296,0,+
COc1cc(OC)cc(C(=O)Nn2cc(C(=O)N3CCN(C)CC3)c3ccccc3c2=O)c1,2.91,0,0,0,0,5944,0,0
Cn1c(SCc2ccon2)nc2ccccc2c1=O,5.9,0,0,0,0,6248,0,0
CC1=NC(=O)C(N=Nc2cccc3ccccc23)N1c1ccccc1 (stereo not given),-,-,0,-,-,-,-,-
COc1ccc(N2CCN(c3nc(NCCc4ccc(OC)c(OC)c4)nc(OC)n3)CC2)cc1,2.8,0,0,0,0,11472,0,+
CCc1nc(N(CC)CC)c2oc3ccccc3c2n1,3.2,0,-,0,0,0,-,0
O=C1C2=C(SCCS2)C(=O)N1c1ccccc1,0,0,-,0,0,-,-,-
CC1CCN(C2=NC(=O)/C(=C/c3cn(-c4ccccc4)nc3-c3cccc(S(=O)(=O)N(C)C)c3)S2)CC1,-,-,0,-,-,-,-,-
SMILES,D1 mod,M1 agonist,Htt clearance,M1 antagonist,WNV protease inh,D1 PAM confirm,D1 no dopamine,Isoprot counter
CN(C(=O)c1ccc2c(=O)n3c(nc2c1)CCCCC3)c1ccccc1,0,0,-,0,0,-,-,-
CCCC(=O)OCC(=O)Nc1cc(C(C)(C)C)nn1-c1ccccc1,4.7,0,0,0,0,6968,-,0
Cc1ccc(S(=O)(=O)c2cc3c(=O)n4cccc(C)c4nc3n(Cc3ccco3)c2=N)cc1C,0,0,-,0,0,-,-,-
Cc1ccc(NC2c3ncccc3C(=O)N2Cc2ccc(F)cc2)cc1 (stereo not given),7.5,0,-,0,0,10592,-,+
CCOc1cc(S(=O)(=O)N(CC)CC)ccc1Br,12,0,0,0,0,11820,0,+
CCc1ccc(CNC(=O)c2cc3c(C)nc4ccccc4c3o2)cc1,-,-,0,-,-,-,-,-

# Screening results: PubChem BioAssay, several laboratories
